This passage reports growth results from PubChem BioAssay (NCI).

The panel holds about 83,000 compounds, 20% with a hit somewhere; the sample as a whole holds those more often.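 Testing used 96-well plates and a 48-hour single-concentration exposure. Example: -40 means 40% of the starting cells died.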 Unmarked numbers belong to inactive results. Activity calls are given as the source filed them. Rule for the calls: active = growth percent below 10; inactive = the rest.

Some test systems named below: DU-145 prostate; K-562 leukemia; MALME-3M melanoma; MDA-MB-231 breast; RXF 393 renal; SF-268 CNS; SF-295 CNS; SF-539 CNS; UACC-257 melanoma; M14 melanoma; HCT-15 colon; HT29 colon; SNB-75 CNS; SNB-19 CNS; U251 CNS; PC-3 prostate; SK-MEL-5 melanoma; LOX IMVI melanoma; SK-MEL-28 melanoma; UACC-62 melanoma.
Experiment in all cases: NCI-60 one-dose screen, 48 h (100 = growth as untreated, 0 = no growth, -100 = all killed)
Holding throughout (conditions): 10 µM unless noted

Turning to `Nc1cc(Br)c(-c2nnc(CCC(=O)c3nc4ccccc4[nH]3)o2)c(Br)c1`, the growth was 103% in the test with DU-145 prostate; 27% with K-562 leukemia; 58.7% with MALME-3M melanoma; 76.7% in the test on MDA-MB-231 breast; 92.6% with RXF 393 renal; 88.2% with SF-268 CNS. Besides, the growth in the test on SF-295 CNS is 66.3%; in the test on SF-539 CNS it was 93.9%; in the test on UACC-257 melanoma, 90.7%; in the test with M14 melanoma, 79.8%; in the test on HCT-15 colon, 104%; with HT29 colon, 84.1%. The growth in the test on SNB-75 CNS is 58.9%; in the test on SNB-19 CNS, 85.5%; with U251 CNS it was 68.2%; in the test with PC-3 prostate, 74.9%; in the test with SK-MEL-5 melanoma, 47.7%; in the test on LOX IMVI melanoma it was 44.7%. Besides, in the test on SK-MEL-28 melanoma, the growth is 65.4%.

Consider `Clc1ccc(Nc2nc(Nc3ccccc3)nc(Nc3ccc(-c4cc(-c5ccc(Cl)cc5)on4)cc3)n2)cc1`, for which the growth was 32.6% in the test on DU-145 prostate; 40.2% with K-562 leukemia; 64.5% in the test with MALME-3M melanoma; 60.5% in the test on MDA-MB-231 breast; 74.6% in the test on RXF 393 renal; 61.7% in the test with SF-268 CNS. Besides, the growth was 54% in the test on SF-295 CNS; 54.2% in the test with SF-539 CNS; 70.1% in the test on UACC-257 melanoma; 41.4% in the test with M14 melanoma; 43.1% with HCT-15 colon; -2.96% (active) with HT29 colon. In addition, the growth was 16.6% with SNB-75 CNS; 76.7% in the test with SNB-19 CNS; 48.5% in the test on U251 CNS; 46.1% with PC-3 prostate; 86% with SK-MEL-5 melanoma; 53.3% in the test on UACC-62 melanoma. Moreover, the growth is 32.5% in the test on LOX IMVI melanoma and 77.7% with SK-MEL-28 melanoma.

With `CN1CCN(C(=O)OCCOCCOC(=O)N2CCN(C)CC2)CC1`, the growth was 111% in the test with DU-145 prostate; 106% with K-562 leukemia; 133% in the test with MALME-3M melanoma; 94.9% in the test with MDA-MB-231 breast; 87.8% in the test with RXF 393 renal; 102% with SF-268 CNS. The growth in the test with SF-295 CNS was 85.9%; in the test on SF-539 CNS, 97.9%; in the test with UACC-257 melanoma, 94.2%; in the test on M14 melanoma, 103%; in the test with HCT-15 colon, 96.3%; in the test with HT29 colon, 101%. Also, the growth in the test with SNB-75 CNS was 80.8%; in the test with SNB-19 CNS it was 104%; with U251 CNS, 103%; in the test on PC-3 prostate, 90.1%; in the test with SK-MEL-5 melanoma, 104%; in the test with UACC-62 melanoma, 102%. Besides, the growth was 90.9% in the test on LOX IMVI melanoma and 105% with SK-MEL-28 melanoma.

`Cc1ccc(S(=O)(=O)N2CCc3ccc(O)c4c3C2Cc2ccc3c(c2-4)OCO3)cc1` (stereo not given): the growth in the test with DU-145 prostate was 10.3%; in the test with K-562 leukemia, 15.1%; in the test with MALME-3M melanoma it was 61.8%; with MDA-MB-231 breast, 6.15% (active); in the test on RXF 393 renal it was 0.195% (active); in the test with SF-268 CNS it was 37.2%. The growth in the test with SF-295 CNS was 14.3%; in the test on SF-539 CNS it was 3.96% (active); with UACC-257 melanoma, 45.6%; with M14 melanoma, 5.43% (active); with HCT-15 colon it was 30.6%; with HT29 colon, 52.3%. The growth is 5.09% (active) with SNB-75 CNS; 52.3% with SNB-19 CNS; 12.7% with U251 CNS; 26.8% in the test on PC-3 prostate; 25.9% in the test on SK-MEL-5 melanoma; 22.1% with UACC-62 melanoma. Besides, in the test on SK-MEL-28 melanoma, the growth was 44.4%.

Take `CC(=O)N(CC(O)CO)c1c(I)c(C(=O)NCCO)c(I)c(C(=O)NCC(O)CO)c1I` (stereo not given): the growth in the test on DU-145 prostate was 110%; in the test with K-562 leukemia, 97%; with MALME-3M melanoma, 92.4%; in the test with MDA-MB-231 breast, 90.5%; in the test on RXF 393 renal, 103%; in the test on SF-268 CNS, 105%. Besides, the growth in the test with SF-295 CNS is 118%; in the test on SF-539 CNS it was 100%; in the test on UACC-257 melanoma, 103%; in the test with M14 melanoma, 92.6%; with HCT-15 colon, 96.4%; in the test on HT29 colon, 99.9%. In addition, the growth in the test on SNB-75 CNS was 95.6%; in the test with SNB-19 CNS it was 106%; with U251 CNS, 100%; in the test with PC-3 prostate it was 81.3%; with SK-MEL-5 melanoma it was 91.7%; in the test on UACC-62 melanoma, 111%. In addition, the growth with SK-MEL-28 melanoma was 112%.

In the case of `COc1ccc(-c2nn(-c3ccc(NC(=O)c4ccc(Cl)c(Cl)c4)cc3)cc2-c2ccncc2)cc1Cl`, the growth with DU-145 prostate is 68.4%; in the test on K-562 leukemia it was 5.86% (active); in the test with MALME-3M melanoma, 43%; in the test with MDA-MB-231 breast, -16.3% (active); in the test with RXF 393 renal, -82.1% (active); in the test with SF-268 CNS it was 49.2%. The growth with SF-295 CNS was -31.5% (active); with SF-539 CNS it was 26%; in the test on UACC-257 melanoma, 93.3%; in the test on M14 melanoma it was 6.62% (active); with HCT-15 colon, -1.71% (active); in the test with HT29 colon, -27.7% (active). For the same compound, the growth was 59.4% in the test on SNB-75 CNS; 56.7% in the test with SNB-19 CNS; 25% in the test on U251 CNS; 26.7% in the test on PC-3 prostate; 5.09% (active) in the test with SK-MEL-5 melanoma; 24.5% in the test with UACC-62 melanoma. Also, the growth in the test with SK-MEL-28 melanoma is 65.8%.

For `COc1ccc(OC2=CC(=O)c3ccc(C)nc3C2=O)cc1`, the growth in the test with DU-145 prostate was 102%; in the test with K-562 leukemia, 43.5%; with MALME-3M melanoma, 128%; in the test on MDA-MB-231 breast it was 90.1%; in the test on RXF 393 renal, 88.9%; in the test with SF-268 CNS, 79.2%. In addition, the growth in the test on SF-295 CNS was 96.8%; in the test with SF-539 CNS, 89.6%; with UACC-257 melanoma, 93.8%; in the test on M14 melanoma it was 87.3%; in the test on HCT-15 colon, 76.1%; in the test on HT29 colon, 102%. Moreover, the growth was 53.4% in the test with SNB-75 CNS; 87.7% with SNB-19 CNS; 96.4% in the test with U251 CNS; 85.2% in the test with PC-3 prostate; 83.5% in the test with SK-MEL-5 melanoma; 83.6% with UACC-62 melanoma. For the same compound, the growth in the test on LOX IMVI melanoma is 75.6%; with SK-MEL-28 melanoma it was 93.5%.

`CCOC(=O)c1cn2c3c(cc(F)cc3c1=O)C(CC)c1ccccc1C2` (stereo not given): the growth in the test on DU-145 prostate was 104%; in the test on K-562 leukemia, 78.1%; in the test on MALME-3M melanoma, 90.8%; with MDA-MB-231 breast, 104%; in the test with RXF 393 renal it was 118%; in the test on SF-268 CNS it was 96.8%. In addition, the growth in the test on SF-295 CNS was 91.5%; in the test with SF-539 CNS it was 97.5%; in the test with UACC-257 melanoma, 96.3%; in the test on M14 melanoma, 114%; in the test with HCT-15 colon it was 57.8%; in the test on HT29 colon, 95.9%. For the same compound, the growth was 92.3% in the test on SNB-75 CNS; 103% in the test on SNB-19 CNS; 83.8% in the test with U251 CNS; 81.6% in the test on PC-3 prostate; 63.7% in the test on SK-MEL-5 melanoma; 105% in the test with UACC-62 melanoma. For the same compound, the growth in the test on SK-MEL-28 melanoma was 98.9%.
